The assay deals with Chordin-like protein 2 (CHRDL2). Kind of assay: compounds binding chordin-like 2 – biochemical, small-molecule microarray, 635 nm fluorescence, primary screen (AID 1126).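 Further: printed compound slides probed with Chrdl2 protein at 4 µg/mL for 1 h at 4 C; score merges 667 nm emission intensity with signal to noise over three replicate slides.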 The note with it: fluorescence 635 nm, higher = more signal.
`COC(=O)c1c2oc(c1C(=O)OC)C(=O)N(Cc1ccccc1)Cc1cn(nn1)C[C@H](Cc1ccccc1)NC(=O)N[C@H](CO)CC2`: the composite z-score is 0.369. `O=C1O[C@H](c2ccccc2)[C@H](c2ccccc2)N2[C@H]1[C@@H](C(=O)Nc1nc3ccccc3s1)[C@]1(C(=O)Nc3ccc(C#CC4(O)CCCCCC4)cc31)[C@H]2c1ccccc1OCCO` yielded a composite z-score of 0.413.

In turn, `O=C1O[C@@H](c2ccccc2)[C@@H](c2ccccc2)N2[C@@H](c3ccccc3OCCO)[C@]3(C(=O)Nc4ccc(C#CCCO)cc43)[C@@H](C(=O)N3CCCCCCC3)[C@H]12` came in with a composite z-score of 1.72. Compound `CC(C)N1CC=CC23O[C@@H]4C=CCOC(=O)[C@@H]4[C@H]2C(=O)N(CCCO)[C@@H]3C1=O` (stereo not given in full) registered a composite z-score of -0.73. To `COc1ccc([Si](C)(C)[C@@H]2[C@@H](CC(=O)N(CCO)Cc3ccccc3)O[C@]3(C(=O)N(Cc4cccc(N5CCOC5=O)c4)c4ccccc43)[C@H]2C)cc1` belongs 0.647; to `COC(=O)[C@@]1(Cc2ccc(F)cc2)[C@H]2c3cc(C(=O)N4CCCC4)n(CCN4CNCC4=O)c3C[C@H]2CN1C(=O)c1ccccc1`, -0.834; to `C=C[C@@H](COC(C)=O)N(C(=O)OC(C)(C)C)S(=O)(=O)c1ccc(Br)cc1`, 1.4. In turn, `CN(C)C(=O)[C@]1(CCS(=O)(=O)c2ccccc2)N=C(c2ccc(OCCCO)cc2)O[C@@H]1c1ccccc1N=[N+]=[N-]` yielded a composite z-score of 0.555.

In turn, `O=C1NC(=O)C2C1C=CC(C(O)c1ccco1)N2Nc1ccccn1` (stereo not given) displayed a composite z-score of 0.146.

Turning to `C=CC[C@]1(C(=O)NCCN2CCOCC2)N=C(c2ccc(OCCCO)cc2)O[C@H]1c1ccccc1CN=[N+]=[N-]`, the composite z-score was 1.38. The compound `CCOC(=O)C[C@H]1[C@H](OC(=O)c2ccccc2-c2ccccc2)[C@@H](NC(=O)c2ccc(-c3ccccc3)cc2)c2cc(OCCCO)ccc2N1C(=O)c1ccc2ccccc2n1` displayed a composite z-score of 0.304.

As for `CCCC[C@@H](O)C1=C(COc2ccccc2)C[C@H]2C(=O)N(C)C(=O)[C@H]2[C@H]1CO`, the composite z-score amounted to 0.103. The result for `COCCOC(=O)N1C(=O)[C@@]2(c3cc(C#Cc4ccc(OC)cc4)ccc31)[C@H](C(=O)Nc1nc3ccccc3s1)[C@H]1C(=O)O[C@H](c3ccccc3)[C@H](c3ccccc3)N1[C@@H]2c1ccc(O)cc1` reads 0.576. With `COC1OC[C@]2(C)[C@H]3C4=C(CN2C(=O)OC(C)(C)C)[C@H](C)C(CO)C(CO)C4CC[C@@H]13` (stereo not given in full), the composite z-score is -0.675. In the case of `COCCCNC(=O)[C@]1(CCS(=O)(=O)c2ccccc2)N=C(c2ccc(OCCCO)cc2)O[C@@H]1c1ccccc1N=[N+]=[N-]`, the composite z-score is -0.71. To `CCCNC(=O)[C@@]1(c2ccc([N+](=O)[O-])cc2)CC(=O)N(C2CCCCC2)[C@@H]1c1ccc(CO)cc1` belongs 0.19; to `[N-]=[N+]=NCc1ccccc1C[C@@]1(C(=O)N2CCOCC2)N=C(c2ccc(OCCCO)cc2)O[C@@H]1c1ccccc1`, -0.577. To `NC(N)=NCCCn1cc(CNC(=O)[C@@H](N)Cc2ccccc2)nn1` belongs 0.57; to `COC(=O)[C@@]1(Cc2ccc(OC)cc2)[C@H]2c3cc(C(=O)N(C)C)n(CCO)c3C[C@H]2CN1C(=O)c1ccccc1`, -0.784; to `COCCCNC(=O)[C@@]1(Cc2ccccc2CN=[N+]=[N-])N=C(c2ccc(OCCCO)cc2)O[C@H]1c1ccccc1`, -0.751.

`C=C[C@@H](OC)[C@H](OC(=O)Nc1ccc(SC)cc1)c1ccc(O)c(F)c1`: the composite z-score amounted to 0.0611. `CCCCCCCCCCC(O)C1C=CC2C(=O)N(C)C(=O)C2N1Nc1ccc([N+](=O)[O-])cc1[N+](=O)[O-]` (stereo not given) had a composite z-score of -0.0731. Take `O=C(NCc1ccccc1)[C@@H]1c2ccccc2C(=O)N(Cc2ccccc2C(F)(F)F)[C@H]1c1ccc(CO)cc1`: the composite z-score is -1.2.

As to `COCCOC(=O)N1C(=O)[C@@]2(c3cc(C#CCCO)ccc31)[C@H](C(=O)Nc1nc3ccccc3s1)[C@H]1C(=O)O[C@H](c3ccccc3)[C@H](c3ccccc3)N1[C@@H]2c1ccccc1OCCO`, the composite z-score came to 0.524.

Take `COCCOC(=O)N1C(=O)[C@@]2(c3cc(C#CCC(C(=O)OC)C(=O)OC)ccc31)[C@H](C(=O)N1CCc3cc(OC)c(OC)cc3C1)[C@H]1C(=O)O[C@H](c3ccccc3)[C@H](c3ccccc3)N1[C@@H]2c1ccc(OCCO)cc1`: the composite z-score is 0.837. `COc1ccc(CCNC(=O)[C@@]2(Sc3ccc(C)cc3)CC(=O)N(C3Cc4ccccc4C3)[C@@H]2c2ccc(CO)cc2)cc1` returned a composite z-score of 1.5. Regarding `CC1=C([C@H](O)CCc2ccccc2)[C@H](CO)[C@@H]2C(=O)N(C)C(=O)[C@@H]2C1`, the composite z-score is 0.557. The result for `COc1ccccc1CN1C(=O)c2ccccc2[C@@]2(Cc3ccccc3N(CC(F)(F)F)C2=O)[C@@H]1c1ccc(CO)cc1` reads 1.03; that for `CC(C)(C)OC(=O)CC[C@]1(C(=O)NCc2ccccc2)N=C(c2ccc(OCCCO)cc2)O[C@H]1c1ccccc1CN=[N+]=[N-]`, -0.0873. The result for `O=C(NCC(F)(F)F)[C@@H]1c2ccccc2C(=O)N(Cc2ccc(OC(F)(F)F)cc2)[C@H]1c1ccc(CO)cc1` reads -0.374; that for `COc1ccc([Si](C)(C)[C@H]2[C@H](CCn3cc([C@H](O)c4ccccc4)nn3)O[C@@]3(C(=O)N(Cc4ccc(N5C(=O)c6cccc7cccc5c67)cc4)c4ccccc43)[C@@H]2C)cc1`, -0.803; that for `CCCCCCc1nc(C2CC2)cc2c1[Si](C(C)C)(C(C)C)O[C@H]2c1ccccc1`, 0.21. `COc1cc2c(cc1OC)CN(C(=O)[C@@H]1[C@H]3C(=O)O[C@H](c4ccccc4)[C@H](c4ccccc4)N3[C@H](c3ccc(OCCO)cc3)[C@@]13C(=O)Nc1ccccc13)CC2` displayed a composite z-score of 0.508. Turning to `CCOC(=O)C[C@H]1[C@H](OC(=O)c2ccc(C(=O)c3ccccc3)cc2)[C@@H](NC(=O)Cc2ccc(OC)cc2)c2cc(OCCCO)ccc2N1C(=O)c1ccccc1`, the composite z-score was -0.0656. Consider `Cc1cc(C)c(C(O)C2C=CC3C(=O)NC(=O)C3N2Nc2ccc(Cl)cc2Cl)c(C)c1` (stereo not given), for which the composite z-score was -0.48.

These data come from PubChem BioAssay.
